Assay outcomes from PubChem.
VP16 counter: counter-screen for ROR gamma inhibitors: Gal4-VP16 reporter; Potency, µM (highest dose often 53.6 µM), for the others: at the top dose activity, negative = inhibition, usual class: inhibitors; Drosophila S2 Gal4-VP16 UAS-luciferase, luminescence, 20 h; AID 2546; 310,000 tested, 3.5% active;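 note: Gal4-VP16 expression switched on by copper sulfate through the metallothionein promoter; % is set by controls: 0 for no effect and ±100 for the full control effect; nearly all actives have a fitted effect of over 50% in size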
RORg inh: ROR gamma (mouse) transcription inhibition. P51450. Drosophila S2 Gal4-RORgamma UAS-luciferase reporter, 20 h. Potency, µM (doses to about 53.6 µM), without a hit: at the top dose activity change, negative = inhibition, hits mostly inhibitors. 310,000 tested, 5.4% active. AID 2551; note: % is set by controls: 0 for no effect and ±100 for the full control effect; nearly all actives have a fitted effect of over 60% in size
Target sequence (P51450 whole entry, looked up, the tested form may be a part): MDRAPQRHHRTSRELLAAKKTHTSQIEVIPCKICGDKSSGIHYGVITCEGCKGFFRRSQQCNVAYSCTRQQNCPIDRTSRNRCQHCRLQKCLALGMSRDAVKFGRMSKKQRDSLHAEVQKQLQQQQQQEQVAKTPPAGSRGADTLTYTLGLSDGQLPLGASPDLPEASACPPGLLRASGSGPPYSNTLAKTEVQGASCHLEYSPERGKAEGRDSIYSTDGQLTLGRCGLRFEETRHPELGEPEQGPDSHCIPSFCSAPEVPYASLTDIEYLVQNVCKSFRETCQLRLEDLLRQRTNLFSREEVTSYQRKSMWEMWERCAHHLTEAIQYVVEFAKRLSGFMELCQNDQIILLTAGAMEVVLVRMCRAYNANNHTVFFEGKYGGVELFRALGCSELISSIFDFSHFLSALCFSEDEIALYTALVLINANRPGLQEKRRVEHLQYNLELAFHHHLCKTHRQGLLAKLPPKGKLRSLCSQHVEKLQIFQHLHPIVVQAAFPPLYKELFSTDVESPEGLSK
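Stably transfected Drosophila Schneider cells are the test system, with ROR gamma fused to Gal4 and luciferase under UAS control; luminescence is read after 20 hr of 700 uM copper sulfate induction at ambient temperature.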
MCF10A rerep: inducers of DNA re-replication in MCF 10A breast cells; MCF 10A DNA re-replication, Hoechst nuclear intensity, 48 h; Potency, µM (titrated, usually from 46.1 µM), for inactives: at the highest dose activity, positive = re-replication, hits mostly activators; 350,000 tested, 2.9% active; AID 624296; note: % of control where 0% means no effect; nearly all actives have a fitted effect of over 50% in size
KB-3-1 cytotox: kills parental KB-3-1 adenocarcinoma cells | KB-3-1 viability, CellTiter-Glo ATP luminescence, 72 h | Potency, µM (series often up to 46.1 µM), hits mostly cytotoxic | 400,000 tested, 1.4% active; note: % is set by controls: 0 for no effect and ±100 for the full control effect; nearly all actives have a fitted effect of over 60% in size
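72 h, 37 °C compound treatment of KB-3-1 parental cells; CellTiter-Glo added, 10 min, luminescence read. Data corrected against DMSO-only plates and normalized before curve fitting.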
KB-V1 cytotox: kills drug-selected multidrug resistant KB-V1 cells | KB-V1 MDR cells viability, CellTiter-Glo, 72 h | AID 1347076 | 400,000 tested, 3.4% active | Potency, µM (doses to about 46.1 µM), usual class: cytotoxic; note: % is set by controls: 0 for no effect and ±100 for the full control effect; nearly all actives have a fitted effect of over 60% in size
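Cytotoxicity toward P-gp-expressing KB-V1 cells was determined as loss of CellTiter-Glo luminescence after 72 h at 37 degrees C. Compounds were tested in quantitative HTS format across a concentration range, with curves fitted to normalized data.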
SW480 rereplic: DNA re-replication induction in SW480 cells; SW480 DNA re-replication, Hoechst DNA content imaging, 48 h; Potency, µM (top dose mostly 46.1 µM), for inactives: at the highest dose re-replication activation, hits mostly activators; 340,000 tested, 1.8% active; note: % of control where 0% means no effect; nearly all actives have a fitted effect of over 55% in size
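Image-based DNA-content assay: after two days of treatment, nuclei were labelled with the DNA dye Hoechst and imaged, and hits were compounds raising the count of nuclei showing high fluorescence intensity.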
* = called active by the depositor; ! = not active in a repeat; [ ] = another dose, or the depositor's remark. Shown are actives, neighbours in structure and some others; about 10% of the full set was active somewhere. Calls come from the whole dose curve; as a rule, active = well fitted curve in the direction sought with a large enough effect; inconclusive = small, poorly fitted or top-dose-only effect, or another doubt; inactive = no such curve, though single readings can be large; an effect the other way counts as inactive or inconclusive. Potency is the fitted concentration of half-maximal effect.

What do the screens show for `COc1ccc(NC(=S)NC(=O)C2CCCCC2)cc1`?
VP16 counter: -18.5%; RORg inh: 7.0%; MCF10A rerep: 3.0%; KB-3-1 cytotox: inactive; KB-V1 cytotox: inactive; SW480 rereplic: inconclusive

What do the screens show for `N#Cc1c2c(c(Nc3ccc(F)cc3)n3c1nc1ccccc13)CCCC2`?
MCF10A rerep: inconclusive; KB-3-1 cytotox: inconclusive; KB-V1 cytotox: inactive; SW480 rereplic: 7.0%

How did COc1ccc(Nc2cccccc2=O)cc1 do in these assays?
VP16 counter: 15.2%; RORg inh: -0.3%; MCF10A rerep: -183.1%[0.0737 µM]; KB-3-1 cytotox: inactive; KB-V1 cytotox: inactive; SW480 rereplic: -5.7%

How did CCc1ccccc1NC(=O)CSC1=C(C#N)C(c2ccc(O)c(OC)c2)C2=C(CCCC2=O)N1 (stereo not drawn) do in these assays?
VP16 counter: -0.7%; RORg inh: inconclusive; MCF10A rerep: 16.4µM*; KB-3-1 cytotox: inconclusive; KB-V1 cytotox: inactive; SW480 rereplic: inconclusive

What do the screens show for `Cn1nc(-c2ccncc2)nc2c(=O)n(C)c(=O)nc1-2`?
KB-3-1 cytotox: 1.84µM*; KB-V1 cytotox: inconclusive

Results for COC(=O)N1CCc2c(sc(NC(=O)C3=COCCO3)c2C#N)C1 ?
MCF10A rerep: 2.06µM*; KB-3-1 cytotox: 2.31µM*; KB-V1 cytotox: inconclusive; SW480 rereplic: 1.46µM*

What do the screens show for `Cc1ccc2oc(=O)c3cnn(CC(=O)N4CCN(c5ccc(F)cc5)CC4)c3c2c1`?
KB-3-1 cytotox: inactive; KB-V1 cytotox: inactive

Results for Cc1cc(C)cc(NC(=O)C2CCC(CNS(=O)(=O)c3ccc4c(c3)C(C)(C)C(=O)N4C)CC2)c1 (stereo not drawn) ?
KB-3-1 cytotox: 18.4µM*; KB-V1 cytotox: inactive

How did COc1ccccc1-c1sc2cc3c(cc2c1-c1ccc(OCCN2CCCCC2)cc1)OCO3 do in these assays?
MCF10A rerep: 10.3µM*; KB-3-1 cytotox: inconclusive; KB-V1 cytotox: inconclusive; SW480 rereplic: 5.3%

Results for Cc1ccc(-n2nc3cc(C)c(NC(=S)NC(=O)/C=C/c4ccco4)cc3n2)cc1 ?
VP16 counter: 5.01µM*; RORg inh: 2.24µM*; MCF10A rerep: 5.1%; KB-3-1 cytotox: inactive; KB-V1 cytotox: inactive; SW480 rereplic: 3.66µM*

Results for C=C(C)CN=C1SC(C(=O)Nc2sc3c(c2C(=O)OC)CCC3)C(N)=C1C(N)=O (stereo not drawn) ?
VP16 counter: -10.4%; RORg inh: inconclusive; MCF10A rerep: 4.11µM*; KB-3-1 cytotox: inconclusive; KB-V1 cytotox: 9.2µM*; SW480 rereplic: inconclusive

What do the screens show for `O=C1CN(C(=O)c2ccc(S(=O)(=O)N3CCCC3)cc2)C(c2ccc(F)cc2)c2cc(Br)ccc2N1` (stereo not drawn)?
KB-3-1 cytotox: inactive; KB-V1 cytotox: inactive

What do the screens show for `O=C1C=CC(=Nc2ccc(F)cc2)O1`?
MCF10A rerep: 18.4µM*; KB-3-1 cytotox: inactive; KB-V1 cytotox: inconclusive; SW480 rereplic: inconclusive

What do the screens show for `O=C(c1cc2ccccc2o1)N1CCN(CCOc2ccccc2)CC1`?
MCF10A rerep: -0.3%; KB-3-1 cytotox: inactive; KB-V1 cytotox: inactive; SW480 rereplic: 0.3%

Results for O=C(NCc1ccccc1Br)c1ccc(-n2cnc3cccnc32)cc1 ?
KB-3-1 cytotox: inactive; KB-V1 cytotox: inactive

Results for O=C(N/N=C/C(Cl)=C/c1ccc([N+](=O)[O-])cc1)C(=O)Nc1ccc(C(=O)O)cc1 ?
VP16 counter: 15.0%; RORg inh: -3.2%; MCF10A rerep: inconclusive; KB-3-1 cytotox: inactive; KB-V1 cytotox: inactive; SW480 rereplic: inconclusive
